The text below walks through data of PubChem BioAssay.

Each structure is given as a SMILES string. Several values for one entry are separate records, joined by “and”; a condition that tells them apart may be missing. Equal entries are not always repeated. Activity calls are given as the source filed them.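 How the source made its calls, unless noted: active means mean z-score across replicates of 1.96 or higher in either the MELAS or the Rieske mutant cell line; inactive means the rest.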

Assay [1] can be described thus: sensitizers of A549 cells to miR-34 induction, primary screen, imaging, A549 dox-inducible miR-34, nuclei and caspase counts (AID 1347080;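 active means compounds whose cell count with miR-34 switched on is under 0.7 times the count with it off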). Particulars: A549 miR-34 inducible, Hoechst nuclei count, 48 h.
The target of assay [2] is NAD(+) hydrolase SARM1 (Homo sapiens) (UniProt Q6SZW1). Kind of assay: SARM1 TIR NADase inhibitors, cell lysate, NAD-Glo luminescence (AID 1508614;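 active means compound whose remaining NAD level is above about 45 nM, limit read from the data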). The note with it: SAM-TIR HEK293T lysate NADase, at 1 µM, stronger effect = higher value.
The target in assay [3] is Mitogen-activated protein kinase 7 (Homo sapiens) (UniProt Q13164). Description: ERK5 transactivation activators in reporter cells, primary screen, cell-based, HTS (AID 1508626;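 active means luciferase signal above three times the same-plate solvent-only control wells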;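 further: luciferase driven by Gal4-ERK5 fusion binding five Gal4 sites before minimal TATA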). The note with it: HeLa Gal4-ERK5 transactivation, 18 h, at 5 µM, stronger effect = higher value.
Assay [4] can be described thus: inhibitors of Cryptococcus chitosan production, flow cytometry, Cibacron Brilliant Red staining (AID 1347148; call rule not given here;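 further: compound exposure lasted three days at 37 degrees C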). Particulars: Cryptococcus neoformans chitosan, stronger effect = lower value; at 10 µM unless noted. For orientation: In flow cytometry, cells or beads pass a laser one at a time.
Assay [5] can be described thus: survival rescue of mitochondrial mutant cells in low glucose, primary screen, MELAS cybrids, Rieske KO mouse fibroblasts, CellTiter-Glo (AID 1508586).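 Further: z relative to plate mean and SD of compound and empty wells.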 On the technique in general: In ATP-based viability assays light output follows the ATP content of the culture.
Assay [6] is described as follows: viability rescue of complex I mutant cybrids, primary screen, cell-based, galactose medium, ATP luminescence (AID 1645843;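 active means z-score of at least 1.8 in each of two replicates, scored against plate mean and spread of sample wells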;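 further: positive z means more ATP and so rescue of galactose-driven cybrid death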). The note with it: complex I mutant cybrid cells, 72 h, stronger effect = higher value.
Assay [7] is described as follows: phospholipid biosynthesis inhibitors in animal cells, primary screen, cell-based, LOPAC library, screen 4 (AID 1347384; call rule not given here). The note with it: phospholipid biosynthesis inhibition screen, at 10 µM.
Setting [8] is: stronger effect = lower value, cell number ratio, induced over uninduced.
[9] abbreviates: measured here: relative caspase fold change +Dox/-Dox.
The mark [10] stands for this setting: measured here: total cells with miR-34 induction, stronger effect = lower value.
Where [11] appears, read: measured here: total cells without miR-34 induction.
The mark [12] stands for this setting: MELAS cybrid survival, CellTiter-Glo 48 h, stronger effect = higher value.
Setting [13] is: Rieske KO mouse fibroblast survival, CellTiter-Glo 72 h.

Chain of NAD(+) hydrolase SARM1 (Homo sapiens) (Q6SZW1 whole entry, looked up, the tested form may be a part): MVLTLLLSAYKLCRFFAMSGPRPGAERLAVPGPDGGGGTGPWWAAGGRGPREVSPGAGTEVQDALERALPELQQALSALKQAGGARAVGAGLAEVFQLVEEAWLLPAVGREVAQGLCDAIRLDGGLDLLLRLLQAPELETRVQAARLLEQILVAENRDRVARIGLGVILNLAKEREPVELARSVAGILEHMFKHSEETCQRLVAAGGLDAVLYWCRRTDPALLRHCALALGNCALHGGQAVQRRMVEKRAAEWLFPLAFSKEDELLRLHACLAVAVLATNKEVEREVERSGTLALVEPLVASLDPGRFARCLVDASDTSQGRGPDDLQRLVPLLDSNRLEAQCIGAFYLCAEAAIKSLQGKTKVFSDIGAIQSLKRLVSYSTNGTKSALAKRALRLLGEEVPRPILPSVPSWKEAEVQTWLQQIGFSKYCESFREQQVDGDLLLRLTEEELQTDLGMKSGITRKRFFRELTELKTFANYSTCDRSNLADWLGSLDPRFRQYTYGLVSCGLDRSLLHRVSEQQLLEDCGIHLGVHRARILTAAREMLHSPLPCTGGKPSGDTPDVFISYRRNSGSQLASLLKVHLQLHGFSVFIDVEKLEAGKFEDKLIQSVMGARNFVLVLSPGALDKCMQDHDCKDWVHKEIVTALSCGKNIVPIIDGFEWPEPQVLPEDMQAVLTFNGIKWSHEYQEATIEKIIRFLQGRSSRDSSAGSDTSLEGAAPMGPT
Chain of Mitogen-activated protein kinase 7 (Homo sapiens) (Q13164 whole entry, looked up, the tested form may be a part): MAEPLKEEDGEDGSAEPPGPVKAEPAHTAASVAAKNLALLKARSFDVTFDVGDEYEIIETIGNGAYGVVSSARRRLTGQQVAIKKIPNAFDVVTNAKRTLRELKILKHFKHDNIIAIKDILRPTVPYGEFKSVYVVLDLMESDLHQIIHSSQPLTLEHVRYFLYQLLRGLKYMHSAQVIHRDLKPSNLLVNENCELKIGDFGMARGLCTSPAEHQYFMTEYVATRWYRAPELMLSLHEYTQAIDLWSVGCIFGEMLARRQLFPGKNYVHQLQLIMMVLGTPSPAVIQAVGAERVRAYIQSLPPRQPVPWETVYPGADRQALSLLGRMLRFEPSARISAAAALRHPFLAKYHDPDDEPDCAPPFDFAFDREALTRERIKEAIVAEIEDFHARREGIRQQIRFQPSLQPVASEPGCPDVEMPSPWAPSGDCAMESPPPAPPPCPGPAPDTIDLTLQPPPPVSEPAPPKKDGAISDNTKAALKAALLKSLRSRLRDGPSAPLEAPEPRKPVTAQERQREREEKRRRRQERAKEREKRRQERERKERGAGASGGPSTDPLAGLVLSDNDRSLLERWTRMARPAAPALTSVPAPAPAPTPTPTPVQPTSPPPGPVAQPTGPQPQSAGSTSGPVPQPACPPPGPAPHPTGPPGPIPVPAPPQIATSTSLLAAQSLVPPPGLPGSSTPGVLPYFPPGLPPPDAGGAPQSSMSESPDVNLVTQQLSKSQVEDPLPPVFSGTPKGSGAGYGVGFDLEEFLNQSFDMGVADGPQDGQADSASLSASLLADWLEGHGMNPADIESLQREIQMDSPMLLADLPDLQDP

Regarding `CC(=O)NO`, the fold change in assay [1] (setting [8]) is 0.922 (inactive); in assay [1] (setting [9]), 0.946. Further, the cell count in assay [1] (setting [10]) amounted to 11300; in assay [1] (setting [11]), 12300. Moreover, the remaining NAD in assay [2] was 10 nM (inactive). For the same compound, in assay [3], the luciferase signal was 52 AU (inactive).

As to `COc1cc(-c2ccc(=O)[nH]n2)ccc1OC(F)F`, the fold fluorescence in assay [4] was 7.45 [at 186.4 µM] (inactive). Moreover, the z-score in assay [5] (setting [12]) is 1.87 (inactive) and 1.14 (inactive); in assay [5] (setting [13]) it was -0.582 and -0.616; in assay [6], 0.03 (inactive) and -0.045 (inactive) and 0.53 (inactive).

`OCc1cccnc1`: the fold change in assay [1] (setting [8]) was 0.908 (inactive); in assay [1] (setting [9]), 1.47. Moreover, the cell count in assay [1] (setting [10]) turned out to be 8900; in assay [1] (setting [11]) it was 9800. The remaining NAD in assay [2] is 10 nM (inactive). For the same compound, the z-score in assay [6] is 0.275 (inactive).

For the compound `COc1cc(C)c(Cc2cnc(N)nc2N)cc1OC`, the fold change in assay [1] (setting [8]) was 0.944 (inactive); in assay [1] (setting [9]), 1.06. For the same compound, the cell count came to 9440 in assay [1] (setting [10]) and 10000 in assay [1] (setting [11]). In addition, the z-score in assay [6] was 0.02 (inactive).

On to `OCc1cc(C(O)CNCCCCCCOCCCCc2ccccc2)ccc1O` (stereo not drawn), for which, in assay [7], the compound was classed as inactive. The z-score is 0.496 (inactive) and 0.0699 (inactive) in assay [5] (setting [12]); -0.33 and 0.063 in assay [5] (setting [13]).

Turning to `O=C(O)c1ccccc1Nc1cccc(C(F)(F)F)c1`, the fold fluorescence in assay [4] was 5.28 [at 177.8 µM] (inactive). Also, the z-score in assay [5] (setting [12]) is -0.231 (inactive) and 0.292 (inactive) and -0.218 (inactive); in assay [5] (setting [13]), -0.153 and 0.0506 and 0.216; in assay [6], 0.44 (inactive). Further, the remaining NAD in assay [2] is 10 nM (inactive). Further, the luciferase signal in assay [3] is 56 AU (inactive).

With `NCC1CCC(C(=O)Oc2ccc(CCC(=O)O)cc2)CC1` (stereo not drawn), the fold change was 0.97 (inactive) in assay [1] (setting [8]) and 1.97 in assay [1] (setting [9]). The cell count came to 9870 in assay [1] (setting [10]) and 10200 in assay [1] (setting [11]). For the same compound, the z-score in assay [6] is 0.62 (inactive).

Consider `Cc1cc2nc3c(=O)[nH]c(=O)nc-3n(C[C@H](O)[C@H](O)[C@H](O)CO)c2cc1C`, for which the fold change in assay [1] (setting [8]) was 0.873 (inactive); in assay [1] (setting [9]), 1.61. The cell count turned out to be 7920 in assay [1] (setting [10]) and 9080 in assay [1] (setting [11]). Besides, in assay [2], the remaining NAD is 10 nM (inactive). The luciferase signal in assay [3] was 80 AU (inactive).

In the case of `COc1ccc(CN(CCN(C)C)c2ccccn2)cc1`, the compound was classed as inactive in assay [7]. The z-score is 0.327 (inactive) and -0.721 (inactive) in assay [5] (setting [12]); 0.0359 and 0.287 in assay [5] (setting [13]); -0.145 (inactive) and 0.84 (inactive) and 0.65 (inactive) in assay [6]. For the same compound, in assay [2], the remaining NAD was 18 nM (inactive). Moreover, the luciferase signal in assay [3] was 88 AU (inactive).

Regarding `O=C1C(=O)c2ccccc2C(O)=C1C1CCC(c2ccc(Cl)cc2)CC1` (stereo not drawn), the z-score in assay [5] (setting [12]) is -0.28 (inactive) and 0.215 (inactive) and 0.186 (inactive); in assay [5] (setting [13]) it was -0.105 and 0.155 and 0.7; in assay [6], -0.055 (inactive). Further, the remaining NAD in assay [2] was 10 nM (inactive). In addition, the luciferase signal in assay [3] was 56 AU (inactive).

With `CN(C)CCC(c1ccccc1)c1ccccn1` (stereo not drawn), the call in assay [7] was inactive. In addition, the z-score was 0.589 (inactive) and -0.102 (inactive) and 0.319 (inactive) in assay [5] (setting [12]); -0.594 and -0.285 and 0.31 in assay [5] (setting [13]); 0.62 (inactive) and -0.17 (inactive) in assay [6]. The remaining NAD in assay [2] was 10 nM (inactive). In assay [3], the luciferase signal was 44 AU (inactive).

Consider `CNCC(O)c1ccc(O)c(O)c1` (stereo not drawn), for which, in assay [7], the result was inactive. Further, the z-score in assay [6] was -1.02 (inactive) and -0.655 (inactive).

As for `NC(N)=N/N=C/c1c(Cl)cccc1Cl`, the outcome in assay [7] was inactive. Besides, the z-score in assay [5] (setting [12]) was -0.136 (inactive) and 1.02 (inactive); in assay [5] (setting [13]) it was 0.531 and 1.03; in assay [6], -0.795 (inactive) and 0.845 (inactive) and -1.38 (inactive). Also, the remaining NAD in assay [2] was 10 nM (inactive). The luciferase signal in assay [3] was 52 AU (inactive).

With `CNC1(C)C2CCC(C2)C1(C)C` (stereo not drawn), the outcome in assay [7] was inactive. Further, the z-score in assay [5] (setting [12]) was -0.287 (inactive) and -0.243 (inactive); in assay [5] (setting [13]) it was 0.191 and -0.476; in assay [6] it was 0.26 (inactive) and 0.15 (inactive). The luciferase signal in assay [3] was 108 AU (inactive).

Take `COC(=O)C1=C(C)NC(C)=C(C(=O)O[C@@H]2CCCN(Cc3ccccc3)C2)[C@@H]1c1cccc([N+](=O)[O-])c1`: the z-score in assay [5] (setting [12]) was 0.772 (inactive); in assay [5] (setting [13]), 0.352.

With `CC(=O)Oc1ccc(C(c2ccc(OC(C)=O)cc2)c2ccccn2)cc1`, the z-score was -0.393 (inactive) and -0.251 (inactive) and -0.144 (inactive) in assay [5] (setting [12]); -0.124 and -0.26 and 0.348 in assay [5] (setting [13]); -0.6 (inactive) in assay [6]. Besides, the remaining NAD in assay [2] is 10 nM (inactive). Moreover, the luciferase signal in assay [3] is 44 AU (inactive).
